From PubChem BioAssay AID2702 (National Center for Advancing Translational Sciences (NCATS), 2010)
Active and inactive are the calls of the source.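 The calls were made as follows: active = compounds blocking 15-hLO-2 with IC50 at or below the top tested dose, none here; inactive = the rest.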

molecular target: Polyunsaturated fatty acid lipoxygenase ALOX15B (Homo sapiens) (UniProt O15296); assay: Cuvette-Based Assay fo Inhibitors of 15-hLO-2 (15-human lipoxygenase 2); conditions: purified 15hLO-2, arachidonic acid, UV 234 nm cuvette
Procedure: Human lipoxygenase 15hLO-2 is a member of the closely related lipoxygenase family of enzymes which catalyze the site-specific oxidation of arachidonic acid to various hormone precursor molecules and as such is a candidate for drug development in a variety of disease areas, such as cancer and inflammation. Inhibition of 15hLO-2 activity was screened by utilizing arachidonic acid as a substrate. The extent of hydroperoxide product formation was measured by a secondary chromogenic reaction in which xylenol orange (XO, Sigma-Aldrich, cat. number 39,818-7) reacts with the ferric ions produced from the reaction between the hydroperoxide and ferrous ions. The Fe(III)-XO complex is characterized with red-shifted absorbance at 560 nm. A purified preparation of human 15hLO-2 was supplied by Professor Ted Holman, University of California, Santa Cruz. This assay is includes some confirmation and follow-up compounds for related primary screening assay AID 881. Assay Provider: Holman, T.R., University of California, Santa Cruz Screening Center PI: Austin, Christopher P. Screening Center: NIH Chemical Genomics Center
For control experiments, 2 mL of substrate buffer (7 uM arachidonic acid / 25 mM HEPES / 0.01% (v/v) Triton X-100, pH 7.5) was aliquoted in a cuvette with a magnetic stir bar. After equilibrium was ensured, an aliquot of inhibitor solvent was added (DMSO or MeOH), and equilibrium was once again assured. The reaction was started by adding enzyme to the cuvette and the reaction was followed until completed. The inhibition experiments were performed as above, except the actual inhibitory compound was added instead of vehicle. To achieve an IC50, typically 5 concentrations of the inhibitor were studied. If the inhibitor concentration was constant, then five different reaction volumes were used. Step \ Parameter \ Value \ Description 1; UV-Vis; 234 nm; Equilibration 2; Reagent; 2 mL; Substrate buffer 3; UV-Vis; 234 nm; Equilibration 4; Reagent; varies; Compound 5; UV-Vis; 234 nm; Equilibration 6; Reagent; 50-200 nM; Enzyme 15hLO-2 7; UV-Vis; 234 nm; Enzymatic reaction Step \ Notes 1. Blank cuvette to air. 2. 7 uM AA, 25 mM HEPES, 0.01% Triton X-100, pH 7.5. 3. No change in absorbance ensured. 4. Compound vehicle or compound in various concentrations depending on potency. 5. No change in absorbance ensured. 6. Enzyme concentration to achieve reaction rate between 0.02 and 0.04 AU/s. 7. Enzymatic reaction visualized until completion.

Chain of Polyunsaturated fatty acid lipoxygenase ALOX15B (Homo sapiens) (O15296 whole entry, looked up): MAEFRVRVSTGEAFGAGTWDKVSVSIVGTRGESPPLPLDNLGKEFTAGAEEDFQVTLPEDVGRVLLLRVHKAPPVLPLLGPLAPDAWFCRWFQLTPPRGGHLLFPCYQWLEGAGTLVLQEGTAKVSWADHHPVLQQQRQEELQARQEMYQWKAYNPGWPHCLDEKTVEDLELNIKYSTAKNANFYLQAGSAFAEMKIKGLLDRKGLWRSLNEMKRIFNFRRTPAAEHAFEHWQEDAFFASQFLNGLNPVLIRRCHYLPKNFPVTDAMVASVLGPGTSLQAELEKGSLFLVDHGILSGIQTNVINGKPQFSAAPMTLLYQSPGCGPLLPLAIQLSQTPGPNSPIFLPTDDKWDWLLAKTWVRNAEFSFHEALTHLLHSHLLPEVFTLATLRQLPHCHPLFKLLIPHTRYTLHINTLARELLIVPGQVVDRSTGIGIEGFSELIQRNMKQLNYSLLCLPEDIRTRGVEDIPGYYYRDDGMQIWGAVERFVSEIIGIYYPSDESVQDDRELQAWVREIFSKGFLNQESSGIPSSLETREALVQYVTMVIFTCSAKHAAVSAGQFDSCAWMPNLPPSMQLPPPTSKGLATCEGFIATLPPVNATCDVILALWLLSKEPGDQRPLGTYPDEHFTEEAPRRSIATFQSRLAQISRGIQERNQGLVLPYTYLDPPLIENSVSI

outcome, inactive:
O=C1c2ccccc2NC(c2ccc(-c3cccc(Cl)c3)o2)N1O (configuration not stated), O=C(OCC#CCSc1nnc(-c2cccc3ccccc23)o1)c1cccs1, O=C(OCC#CCSc1nnc(-c2cccc3ccccc23)o1)c1cc2ccccc2o1, CC(=O)N1CCN(c2ccc(NCc3ccc4c(c3)OCO4)cc2)CC1, COc1cccc(CNc2ccc(N3CCCCC3)cc2)c1OC, O=C(OCC#CCSc1nnc(-c2cccc3ccccc23)o1)c1ccc(F)cc1, CC(C)Nc1oc(-c2cccc3ccccc23)nc1C#N
